In ChEMBL document CHEMBL1961873, “Compounds: GSK PKIS; Assays: Nanosyn kinase panel” (2012):

Columns and labels:
[1] = target: T1, Mitogen-activated protein kinase 12 (Homo sapiens) (UniProt P53778); conditions: at 1 µM;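 also: values are averaged p38gamma kinase inhibition readings, compounds tested at 1 µM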
T1 sequence (whole entry): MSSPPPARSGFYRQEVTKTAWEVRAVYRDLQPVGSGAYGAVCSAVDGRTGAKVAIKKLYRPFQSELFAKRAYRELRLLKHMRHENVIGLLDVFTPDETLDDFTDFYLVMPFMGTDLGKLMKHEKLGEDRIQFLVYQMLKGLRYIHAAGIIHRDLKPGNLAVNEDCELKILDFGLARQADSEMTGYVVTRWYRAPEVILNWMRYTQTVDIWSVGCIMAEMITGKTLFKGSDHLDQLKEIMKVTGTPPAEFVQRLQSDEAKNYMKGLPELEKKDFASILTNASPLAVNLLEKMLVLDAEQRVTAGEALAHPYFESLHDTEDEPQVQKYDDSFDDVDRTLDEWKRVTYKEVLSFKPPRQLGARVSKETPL

[2] = target: SRSF protein kinase 1 (Homo sapiens) (UniProt Q96SB4); conditions: at 0.1 µM
[3] = target: SRSF protein kinase 1 (Homo sapiens) (UniProt Q96SB4); conditions: at 1 µM
[4] = target: Phosphatidylinositol 4,5-bisphosphate 3-kinase catalytic subunit alpha isoform (Homo sapiens) (UniProt P42336); conditions: at 0.1 µM
[5] = target: Phosphatidylinositol 4,5-bisphosphate 3-kinase catalytic subunit alpha isoform (Homo sapiens) (UniProt P42336); conditions: at 1 µM
[6] = target: T2, Phosphatidylinositol 4,5-bisphosphate 3-kinase catalytic subunit delta isoform (Homo sapiens) (UniProt O00329); conditions: at 0.1 µM
T2 sequence (whole entry): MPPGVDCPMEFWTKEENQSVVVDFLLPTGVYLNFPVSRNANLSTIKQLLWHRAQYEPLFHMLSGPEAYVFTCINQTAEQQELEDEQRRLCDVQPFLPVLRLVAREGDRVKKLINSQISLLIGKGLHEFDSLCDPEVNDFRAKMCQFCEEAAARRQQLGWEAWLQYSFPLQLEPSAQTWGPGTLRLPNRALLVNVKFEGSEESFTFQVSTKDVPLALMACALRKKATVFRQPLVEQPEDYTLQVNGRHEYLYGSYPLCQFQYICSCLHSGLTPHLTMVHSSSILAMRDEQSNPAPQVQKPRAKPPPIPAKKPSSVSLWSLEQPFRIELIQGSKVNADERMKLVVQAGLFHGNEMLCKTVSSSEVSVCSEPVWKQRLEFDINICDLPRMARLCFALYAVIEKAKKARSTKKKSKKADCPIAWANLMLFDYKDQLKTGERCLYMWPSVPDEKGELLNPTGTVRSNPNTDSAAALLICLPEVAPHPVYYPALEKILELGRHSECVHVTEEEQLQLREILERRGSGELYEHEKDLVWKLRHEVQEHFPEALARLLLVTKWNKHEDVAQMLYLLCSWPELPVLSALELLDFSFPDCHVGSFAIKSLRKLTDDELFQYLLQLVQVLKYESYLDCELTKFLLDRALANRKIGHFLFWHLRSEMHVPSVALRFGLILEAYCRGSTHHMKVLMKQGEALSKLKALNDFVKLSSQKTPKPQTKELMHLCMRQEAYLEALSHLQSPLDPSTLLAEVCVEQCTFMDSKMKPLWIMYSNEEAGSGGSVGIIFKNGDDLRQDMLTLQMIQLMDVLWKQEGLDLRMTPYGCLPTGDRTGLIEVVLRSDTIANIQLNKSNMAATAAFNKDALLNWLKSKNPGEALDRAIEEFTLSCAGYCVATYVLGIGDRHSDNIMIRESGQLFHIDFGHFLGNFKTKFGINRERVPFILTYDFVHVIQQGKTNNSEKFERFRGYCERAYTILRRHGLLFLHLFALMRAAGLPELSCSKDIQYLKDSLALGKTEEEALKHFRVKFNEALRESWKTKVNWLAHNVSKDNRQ

[7] = target: T2, Phosphatidylinositol 4,5-bisphosphate 3-kinase catalytic subunit delta isoform (Homo sapiens); conditions: at 1 µM
[8] = target: Phosphatidylinositol 4-kinase beta (Homo sapiens) (UniProt Q9UBF8); conditions: at 0.1 µM
[9] = target: Phosphatidylinositol 4-kinase beta (Homo sapiens) (UniProt Q9UBF8); conditions: at 1 µM
[10] = target: Sphingosine kinase 1 (Homo sapiens) (UniProt Q9NYA1); conditions: at 0.1 µM
[11] = target: Sphingosine kinase 1 (Homo sapiens) (UniProt Q9NYA1); conditions: at 1 µM
[12] = target: T3, Sphingosine kinase 2 (Homo sapiens) (UniProt Q9NRA0); conditions: at 0.1 µM
T3 sequence (whole entry): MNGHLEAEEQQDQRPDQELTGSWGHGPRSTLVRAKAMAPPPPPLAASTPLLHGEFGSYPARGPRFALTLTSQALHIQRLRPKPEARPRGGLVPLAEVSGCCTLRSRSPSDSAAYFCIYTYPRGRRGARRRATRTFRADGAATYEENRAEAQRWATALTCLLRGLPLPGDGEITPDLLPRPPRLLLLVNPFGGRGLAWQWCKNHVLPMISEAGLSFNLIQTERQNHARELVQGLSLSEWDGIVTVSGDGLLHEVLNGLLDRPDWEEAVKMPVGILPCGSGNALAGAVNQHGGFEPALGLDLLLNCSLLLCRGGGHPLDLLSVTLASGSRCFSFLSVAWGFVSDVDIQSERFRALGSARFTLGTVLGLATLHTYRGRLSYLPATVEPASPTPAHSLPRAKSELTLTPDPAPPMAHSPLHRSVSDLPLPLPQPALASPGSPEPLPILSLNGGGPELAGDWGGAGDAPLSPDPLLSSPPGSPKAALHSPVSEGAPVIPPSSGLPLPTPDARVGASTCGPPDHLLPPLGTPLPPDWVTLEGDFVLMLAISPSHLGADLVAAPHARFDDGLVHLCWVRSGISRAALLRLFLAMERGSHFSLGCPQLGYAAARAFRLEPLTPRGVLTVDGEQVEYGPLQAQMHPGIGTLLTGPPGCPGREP

[13] = target: T3, Sphingosine kinase 2 (Homo sapiens); conditions: at 1 µM
[14] = target: Casein kinase II subunit alpha (Homo sapiens) (UniProt P68400); conditions: at 0.1 µM
[15] = target: Casein kinase II subunit alpha (Homo sapiens) (UniProt P68400); conditions: at 1 µM
[16] = target: T4, Inhibitor of nuclear factor kappa-B kinase subunit alpha (Homo sapiens) (UniProt O15111); conditions: at 0.1 µM
T4 sequence (whole entry): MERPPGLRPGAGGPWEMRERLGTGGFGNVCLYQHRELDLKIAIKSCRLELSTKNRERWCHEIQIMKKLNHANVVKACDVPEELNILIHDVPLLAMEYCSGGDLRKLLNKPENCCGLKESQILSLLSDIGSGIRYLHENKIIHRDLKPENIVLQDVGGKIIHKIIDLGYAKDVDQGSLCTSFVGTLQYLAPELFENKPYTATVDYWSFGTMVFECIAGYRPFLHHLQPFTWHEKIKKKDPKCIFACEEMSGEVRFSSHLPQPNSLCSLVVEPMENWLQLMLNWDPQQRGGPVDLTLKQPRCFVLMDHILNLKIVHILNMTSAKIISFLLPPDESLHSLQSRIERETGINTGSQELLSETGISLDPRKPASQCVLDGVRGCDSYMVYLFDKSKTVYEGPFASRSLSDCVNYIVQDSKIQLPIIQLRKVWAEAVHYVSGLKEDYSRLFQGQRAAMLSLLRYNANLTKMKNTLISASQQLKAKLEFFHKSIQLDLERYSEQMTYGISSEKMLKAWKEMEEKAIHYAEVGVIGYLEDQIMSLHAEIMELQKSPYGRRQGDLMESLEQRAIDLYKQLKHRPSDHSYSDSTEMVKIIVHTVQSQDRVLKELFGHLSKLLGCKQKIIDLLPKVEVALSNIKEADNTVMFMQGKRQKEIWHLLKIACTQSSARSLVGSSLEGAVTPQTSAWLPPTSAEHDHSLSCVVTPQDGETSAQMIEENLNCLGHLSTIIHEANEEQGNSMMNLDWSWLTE

[17] = target: T4, Inhibitor of nuclear factor kappa-B kinase subunit alpha (Homo sapiens); conditions: at 1 µM
[18] = target: T5, Inhibitor of nuclear factor kappa-B kinase subunit beta (Homo sapiens) (UniProt O14920); conditions: at 0.1 µM
T5 sequence (whole entry): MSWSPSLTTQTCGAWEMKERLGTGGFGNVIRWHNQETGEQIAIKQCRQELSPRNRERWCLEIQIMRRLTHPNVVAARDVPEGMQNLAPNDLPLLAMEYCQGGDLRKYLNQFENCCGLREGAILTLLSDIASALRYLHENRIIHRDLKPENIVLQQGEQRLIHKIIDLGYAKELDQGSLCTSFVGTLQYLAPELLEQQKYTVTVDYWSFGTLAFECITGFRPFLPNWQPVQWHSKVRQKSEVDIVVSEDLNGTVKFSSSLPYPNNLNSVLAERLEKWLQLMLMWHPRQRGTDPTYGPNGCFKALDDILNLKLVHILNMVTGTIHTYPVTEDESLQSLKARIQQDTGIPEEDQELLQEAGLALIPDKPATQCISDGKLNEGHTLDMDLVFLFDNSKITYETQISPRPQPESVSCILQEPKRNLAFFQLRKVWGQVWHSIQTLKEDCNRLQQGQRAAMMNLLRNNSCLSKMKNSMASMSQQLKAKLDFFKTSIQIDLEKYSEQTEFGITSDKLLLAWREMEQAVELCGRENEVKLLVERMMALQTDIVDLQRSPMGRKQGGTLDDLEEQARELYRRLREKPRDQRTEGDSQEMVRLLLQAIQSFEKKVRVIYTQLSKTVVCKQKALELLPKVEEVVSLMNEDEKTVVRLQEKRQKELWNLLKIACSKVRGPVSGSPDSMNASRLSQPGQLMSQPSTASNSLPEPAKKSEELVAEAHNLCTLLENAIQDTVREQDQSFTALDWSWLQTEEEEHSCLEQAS

[19] = target: T5, Inhibitor of nuclear factor kappa-B kinase subunit beta (Homo sapiens); conditions: at 1 µM
[20] = target: T6, Inhibitor of nuclear factor kappa-B kinase subunit epsilon (Homo sapiens) (UniProt Q14164); conditions: at 0.1 µM;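 also: mean inhibition of IKKε reported, from the GSK PKIS dataset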
T6 sequence (whole entry): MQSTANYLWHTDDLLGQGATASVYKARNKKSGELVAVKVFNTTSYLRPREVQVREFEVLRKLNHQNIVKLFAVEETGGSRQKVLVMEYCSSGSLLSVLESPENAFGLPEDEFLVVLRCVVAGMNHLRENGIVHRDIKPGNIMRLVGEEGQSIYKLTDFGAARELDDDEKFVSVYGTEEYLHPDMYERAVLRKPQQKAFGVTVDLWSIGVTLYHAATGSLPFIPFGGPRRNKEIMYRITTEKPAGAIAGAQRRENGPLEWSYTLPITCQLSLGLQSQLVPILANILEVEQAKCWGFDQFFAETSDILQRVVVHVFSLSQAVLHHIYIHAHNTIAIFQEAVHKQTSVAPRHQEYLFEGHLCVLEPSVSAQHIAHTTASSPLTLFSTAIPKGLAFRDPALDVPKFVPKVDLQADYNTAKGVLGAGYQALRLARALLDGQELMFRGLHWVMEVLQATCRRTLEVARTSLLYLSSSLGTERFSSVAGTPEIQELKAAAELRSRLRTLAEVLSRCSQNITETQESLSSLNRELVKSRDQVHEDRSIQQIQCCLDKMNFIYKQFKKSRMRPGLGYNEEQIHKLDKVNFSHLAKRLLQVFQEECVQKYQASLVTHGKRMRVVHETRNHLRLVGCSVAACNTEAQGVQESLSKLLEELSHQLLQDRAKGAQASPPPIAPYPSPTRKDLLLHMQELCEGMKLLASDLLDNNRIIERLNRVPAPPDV

Sequence of SRSF protein kinase 1 (Homo sapiens) (Q96SB4 whole entry, canonical isoform): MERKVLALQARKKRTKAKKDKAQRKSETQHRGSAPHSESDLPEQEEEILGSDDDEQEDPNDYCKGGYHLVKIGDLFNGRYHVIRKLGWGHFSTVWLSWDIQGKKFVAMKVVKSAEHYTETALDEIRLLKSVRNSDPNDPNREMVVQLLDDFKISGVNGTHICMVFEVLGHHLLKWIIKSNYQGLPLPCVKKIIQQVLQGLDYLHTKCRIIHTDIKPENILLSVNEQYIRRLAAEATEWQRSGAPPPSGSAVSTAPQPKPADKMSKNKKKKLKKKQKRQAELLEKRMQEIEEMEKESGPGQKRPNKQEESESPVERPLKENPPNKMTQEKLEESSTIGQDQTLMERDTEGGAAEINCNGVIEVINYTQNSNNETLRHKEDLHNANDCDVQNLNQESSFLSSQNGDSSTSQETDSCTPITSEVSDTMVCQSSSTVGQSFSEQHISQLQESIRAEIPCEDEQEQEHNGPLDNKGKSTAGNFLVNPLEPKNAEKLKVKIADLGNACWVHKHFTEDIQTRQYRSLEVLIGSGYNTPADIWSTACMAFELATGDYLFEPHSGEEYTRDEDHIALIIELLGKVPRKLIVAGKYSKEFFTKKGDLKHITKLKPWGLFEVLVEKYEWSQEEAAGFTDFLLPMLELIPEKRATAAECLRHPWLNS
Sequence of Phosphatidylinositol 4,5-bisphosphate 3-kinase catalytic subunit alpha isoform (Homo sapiens) (P42336 whole entry, canonical isoform): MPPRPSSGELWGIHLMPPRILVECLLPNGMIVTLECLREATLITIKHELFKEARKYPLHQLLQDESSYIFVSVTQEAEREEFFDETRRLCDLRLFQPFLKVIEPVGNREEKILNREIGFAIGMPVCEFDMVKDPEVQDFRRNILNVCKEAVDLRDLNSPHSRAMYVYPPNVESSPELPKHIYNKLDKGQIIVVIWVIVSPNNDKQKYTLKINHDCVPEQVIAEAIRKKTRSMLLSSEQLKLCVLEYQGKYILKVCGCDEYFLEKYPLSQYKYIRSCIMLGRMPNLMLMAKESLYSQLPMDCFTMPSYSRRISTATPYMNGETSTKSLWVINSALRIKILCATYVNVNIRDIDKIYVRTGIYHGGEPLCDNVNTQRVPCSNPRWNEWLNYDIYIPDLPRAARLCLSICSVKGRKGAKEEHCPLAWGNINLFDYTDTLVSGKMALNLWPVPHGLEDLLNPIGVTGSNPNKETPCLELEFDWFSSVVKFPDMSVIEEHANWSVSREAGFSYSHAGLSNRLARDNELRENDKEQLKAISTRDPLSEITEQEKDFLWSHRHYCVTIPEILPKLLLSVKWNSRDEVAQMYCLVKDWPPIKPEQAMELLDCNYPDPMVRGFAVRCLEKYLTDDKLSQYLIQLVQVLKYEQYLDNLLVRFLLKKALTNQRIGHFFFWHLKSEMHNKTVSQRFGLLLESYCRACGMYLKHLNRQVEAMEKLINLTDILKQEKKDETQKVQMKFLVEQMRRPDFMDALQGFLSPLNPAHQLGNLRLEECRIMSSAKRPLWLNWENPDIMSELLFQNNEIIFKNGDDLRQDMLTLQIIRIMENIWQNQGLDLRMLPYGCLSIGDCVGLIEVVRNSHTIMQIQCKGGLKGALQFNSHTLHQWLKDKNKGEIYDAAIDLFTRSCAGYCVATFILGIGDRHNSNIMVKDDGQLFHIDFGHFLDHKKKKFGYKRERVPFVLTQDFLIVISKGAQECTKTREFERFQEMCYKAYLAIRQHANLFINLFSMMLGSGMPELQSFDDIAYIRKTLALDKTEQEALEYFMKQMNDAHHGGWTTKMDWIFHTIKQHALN
Sequence of Casein kinase II subunit alpha (Homo sapiens) (P68400 whole entry, looked up): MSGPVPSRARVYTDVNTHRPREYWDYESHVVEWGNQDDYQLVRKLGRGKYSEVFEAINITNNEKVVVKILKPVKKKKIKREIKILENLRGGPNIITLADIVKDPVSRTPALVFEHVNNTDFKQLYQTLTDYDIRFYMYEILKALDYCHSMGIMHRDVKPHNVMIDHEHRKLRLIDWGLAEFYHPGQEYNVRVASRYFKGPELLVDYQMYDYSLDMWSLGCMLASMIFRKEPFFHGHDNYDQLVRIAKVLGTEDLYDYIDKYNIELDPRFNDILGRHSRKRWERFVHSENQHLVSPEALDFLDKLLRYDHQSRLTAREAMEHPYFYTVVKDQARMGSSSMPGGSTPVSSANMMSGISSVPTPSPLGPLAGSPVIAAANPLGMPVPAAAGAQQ
Sequence of Sphingosine kinase 1 (Homo sapiens) (Q9NYA1 whole entry): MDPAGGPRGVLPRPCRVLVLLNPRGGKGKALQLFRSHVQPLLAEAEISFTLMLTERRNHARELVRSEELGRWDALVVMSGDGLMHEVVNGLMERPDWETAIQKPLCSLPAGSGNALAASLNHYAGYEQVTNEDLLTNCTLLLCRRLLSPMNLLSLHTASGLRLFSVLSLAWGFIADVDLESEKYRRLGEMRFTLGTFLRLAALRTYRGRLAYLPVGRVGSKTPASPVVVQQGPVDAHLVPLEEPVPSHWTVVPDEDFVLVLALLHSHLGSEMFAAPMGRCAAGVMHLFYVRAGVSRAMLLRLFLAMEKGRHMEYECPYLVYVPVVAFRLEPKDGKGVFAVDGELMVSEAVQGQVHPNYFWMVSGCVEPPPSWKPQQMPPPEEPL
Sequence of Phosphatidylinositol 4-kinase beta (Homo sapiens) (Q9UBF8 2-816 limits assumed): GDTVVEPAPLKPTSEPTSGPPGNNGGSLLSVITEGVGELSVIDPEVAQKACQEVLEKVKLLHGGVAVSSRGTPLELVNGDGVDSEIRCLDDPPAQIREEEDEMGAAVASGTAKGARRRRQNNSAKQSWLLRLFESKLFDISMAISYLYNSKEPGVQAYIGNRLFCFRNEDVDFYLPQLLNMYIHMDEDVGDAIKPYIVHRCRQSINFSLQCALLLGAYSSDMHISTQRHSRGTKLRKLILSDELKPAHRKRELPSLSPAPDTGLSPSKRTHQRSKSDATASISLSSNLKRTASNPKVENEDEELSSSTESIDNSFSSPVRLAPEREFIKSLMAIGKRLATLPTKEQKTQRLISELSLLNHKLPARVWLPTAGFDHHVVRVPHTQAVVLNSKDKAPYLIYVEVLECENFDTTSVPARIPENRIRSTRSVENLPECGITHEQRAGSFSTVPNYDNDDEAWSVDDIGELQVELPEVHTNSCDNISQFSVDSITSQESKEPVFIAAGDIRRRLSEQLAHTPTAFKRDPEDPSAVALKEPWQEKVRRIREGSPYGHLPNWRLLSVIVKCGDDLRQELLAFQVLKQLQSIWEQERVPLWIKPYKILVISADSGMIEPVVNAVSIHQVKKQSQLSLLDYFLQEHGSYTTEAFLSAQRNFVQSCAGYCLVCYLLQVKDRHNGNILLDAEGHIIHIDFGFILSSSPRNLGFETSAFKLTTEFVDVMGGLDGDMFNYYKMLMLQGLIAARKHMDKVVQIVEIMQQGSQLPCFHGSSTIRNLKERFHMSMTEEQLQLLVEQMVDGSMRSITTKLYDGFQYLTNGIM

| Structure (SMILES) | inhibition [1] [%] | inhibition [2] [%] | inhibition [3] [%] | inhibition [4] [%] | inhibition [5] [%] | inhibition [6] [%] | inhibition [7] [%] | inhibition [8] [%] | inhibition [9] [%] | inhibition [10] [%] | inhibition [11] [%] | inhibition [12] [%] | inhibition [13] [%] | inhibition [14] [%] | inhibition [15] [%] | inhibition [16] [%] | inhibition [17] [%] | inhibition [18] [%] | inhibition [19] [%] | inhibition [20] [%] |
| --- | --- | --- | --- | --- | --- | --- | --- | --- | --- | --- | --- | --- | --- | --- | --- | --- | --- | --- | --- | --- |
| Cc1cc(O)cc(C)c1/C=C/c1cncc(C(=O)N(C)C)c1 | 2.68 | -0.98 | -1.41 | 1.77 | 0.49 | 1.59 | 1.73 | -2.1 | 0.47 | -0.11 | -0.49 | -0.12 | 0.05 | 4.25 | 5.95 | 5.21 | 9.29 | 6.05 | 2.23 | 2.77 |
| CN(c1ccc(NC(=O)Nc2ccc(OC(F)(F)F)cc2)cc1)c1ccnc(Nc2cccc(S(N)(=O)=O)c2)n1 | 11.2 | -0.74 | 1.1 | 2.98 | 5.04 | 1.08 | 3.29 | -1.47 | 3.37 | -0.13 | 0.54 | -0.4 | 1.23 | 2.7 | 1.68 | 8.41 | 3.54 | 3.29 | 2.85 | 5.07 |
| COC(=O)Nc1nc2cc(Oc3ccc(NC(=O)Nc4cccc(Br)c4)cc3)ccc2[nH]1 | 1.52 | -2.5 | -2.45 | 0.99 | 8.57 | 1.03 | 7.1 | 0.03 | -5.6 | -1.27 | -3.97 | 0.52 | 1.73 | 2.56 | 2.62 | 7.56 | 7.22 | 5.61 | 7.62 | 4.82 |
| OCc1ccc(-c2nc(-c3ccccn3)c(-c3ccc4c(c3)OCO4)[nH]2)cc1 | 2.49 | -1.33 | -3.19 | 3.36 | 2.23 | 1.52 | 3.07 | -1.63 | -0.21 | 0 | -4.68 | -0.11 | 0.5 | 2.74 | -0.37 | 6.97 | 8.08 | 5.29 | 4.72 | 4.91 |
| CCn1c(-c2nonc2N)nc2ccc(F)cc21 | 3.36 | -1.22 | 2.61 | 4.99 | 4.15 | 3.09 | 2.96 | -0.18 | 6.29 | 0.88 | 0.48 | 3.46 | -5.33 | 4.71 | 8.79 | 4 | 6.96 | 7.24 | 8.68 | 8.59 |
| N#Cc1c(NC(=O)c2ccccc2F)sc2c1CCCC2 | -0.74 | -1.54 | -0.64 | -2.15 | -1.29 | 1.85 | 2.06 | 0.79 | 2.03 | 0.86 | 1.37 | 0.4 | -1.81 | 2.62 | 1.09 | 2.43 | 5.52 | -1.19 | -1.36 | -2.08 |
| Nc1ccc(C#Cc2cncnc2Nc2ccc(OCc3cccc(F)c3)c(Cl)c2)cc1 | 2.1 | -1.42 | -0.29 | 2.27 | 3.14 | 0.98 | 1.62 | 5.59 | 0.07 | 0.21 | -2.59 | -3.76 | 0 | 4.6 | 2.02 | 0.36 | 2.27 | 4.1 | 4.66 | 3.63 |
